# PubChem BioAssay AID1159580 (chemical genetic matrix, 2015)
# Hit rate of the full screen: of about 5,500 compounds, about 2,000 (36%) were called active. Not shown: some 18% with an inconclusive outcome. The list shows a part of the results. Values without a mark were called inactive. Cut-off read from the data, not from the text of the source: active = normalized growth mostly below about 0.91 (no sharp cut-off); inconclusive = no clear call, values can overlap the other calls; inactive = mostly above about 0.92.
# Test: chemical genetic growth profiling, strain panel (AID 1159580);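 note: tested at 20 µM; growth read once vehicle control cultures reached saturation at 30 °C; 1 = growth at the plate median or of vehicle wells; lower values mean less growth of the strain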
# Settings: growth OD
# [1] = S. cerevisiae deletion strains, locus YPL055C, strain LGE1, active compounds read low
# [2] = S. cerevisiae deletion strains, locus YBR229C, strain ROT2, active compounds read low
# [3] = S. cerevisiae deletion strains, locus YDL101C, strain DUN1, active compounds read low
# [4] = S. cerevisiae deletion strains, locus YDR150W, strain NUM1, active compounds read low
# [5] = S. cerevisiae deletion strains, locus YEL061C, strain CIN8, active compounds read low
# [6] = S. cerevisiae deletion strains, locus YGR078C, strain PAC10, active compounds read low
# [7] = S. cerevisiae deletion strains, locus YHR030C, strain SLT2, active compounds read low
# [8] = S. cerevisiae deletion strains, locus YHR087W, strain rtc3, active compounds read low
# [9] = S. cerevisiae deletion strains, locus YJR043C, strain POL32, active compounds read low
# [10] = S. cerevisiae deletion strains, locus YJR075W, strain HOC1, active compounds read low
# [11] = S. cerevisiae deletion strains, locus YKL190W, strain CNB1, active compounds read low
# [12] = S. cerevisiae deletion strains, locus YLR039C, strain RIC1, active compounds read low
# [13] = S. cerevisiae deletion strains, locus YLR058C, strain SHM2 (second series), active compounds read low
# [14] = S. cerevisiae deletion strains, locus YLR085C, strain ARP6, active compounds read low
# [15] = S. cerevisiae deletion strains, locus YLR262C, strain YPT6, active compounds read low
# [16] = S. cerevisiae deletion strains, locus YML094W, strain GIM5, active compounds read low
# [17] = S. cerevisiae deletion strains, locus YMR219W, strain ESC1, active compounds read low
# [18] = S. cerevisiae deletion strains, locus YMR263W, strain SAP30, active compounds read low
# [19] = S. cerevisiae deletion strains, locus YNL153C, strain GIM3, active compounds read low
# [20] = S. cerevisiae deletion strains, locus YNL298W, strain CLA4 (second series), active compounds read low
# [21] = S. cerevisiae deletion strains, locus YNL322C, strain KRE1, active compounds read low
# [22] = S. cerevisiae deletion strains, locus YNR030W, strain Alg12, active compounds read low
# [23] = S. cerevisiae deletion strains, locus YOL006C, strain TOP1, active compounds read low
# [24] = S. cerevisiae deletion strains, locus YPL241C, strain CIN2, active compounds read low
# [25] = S. cerevisiae deletion strains, locus YPR135W, strain CTF4, active compounds read low
smiles,measurement,setting,value
C=CC[C@H](N)C(=O)O,normalized growth,"S. cerevisiae deletion strains, locus YAL040C, strain CLN3, active compounds read low",0.997
same,normalized growth,"S. cerevisiae deletion strains, locus YCL061C, strain MRC1 (second series), active compounds read low",1.01
same,normalized growth,"S. cerevisiae deletion strains, locus YDR363W, strain ESC2, active compounds read low",0.962
same,normalized growth,"S. cerevisiae deletion strains, locus YER002W, strain NOP16, active compounds read low",1.01
same,normalized growth,"S. cerevisiae deletion strains, locus YNL175C, strain NOP13, active compounds read low",1.01
same,normalized growth,"S. cerevisiae deletion strains, locus YNL197C, strain WHI3, active compounds read low",0.976
same,normalized growth,"S. cerevisiae deletion strains, locus YNL224C, strain SQS1, active compounds read low",0.972
same,normalized growth,"S. cerevisiae deletion strains, locus YOR083W, strain WHI5 (second series), active compounds read low",0.974
same,normalized growth,[1],0.99
COc1cccc(C2SCc3cc(C)c(C)cc3CS2)c1O,normalized growth,[2],0.994
same,normalized growth,"S. cerevisiae deletion strains, locus YCL061C, strain MRC1, active compounds read low",0.998
same,normalized growth,[3],0.992
same,normalized growth,"S. cerevisiae deletion strains, locus YDL134C, strain PPH21, active compounds read low",1.02
same,normalized growth,[4],0.932
same,normalized growth,[5],1.03
same,normalized growth,[6],1.01
same,normalized growth,[7],1.01
same,normalized growth,[8],1.01
same,normalized growth,[9],0.972
same,normalized growth,[10],0.985
same,normalized growth,[11],1.02
same,normalized growth,[12],1.07
same,normalized growth,[13],1.03
same,normalized growth,[14],1.04
same,normalized growth,[15],1.05
same,normalized growth,[16],0.999
same,normalized growth,[17],1
same,normalized growth,[18],0.902
same,normalized growth,[19],0.988
same,normalized growth,[20],0.986
same,normalized growth,[21],1.01
same,normalized growth,[22],0.982
same,normalized growth,[23],1.12
same,normalized growth,[1],0.904
same,normalized growth,[24],0.957
same,normalized growth,[25],1.01
same,normalized growth,"S. cerevisiae strains, strain wild type, active compounds read low",1.01
Cc1cc(N=C(N)N=C(N)N)no1,normalized growth,"S. cerevisiae deletion strains, locus YAL013W, strain DEP1, active compounds read low",1.01
same,normalized growth,[2],1.01
same,normalized growth,[3],1.02
same,normalized growth,[4],0.902
same,normalized growth,[5],1
same,normalized growth,[6],1.01
same,normalized growth,"S. cerevisiae deletion strains, locus YGR229C, strain SMI1, active compounds read low",0.993
same,normalized growth,[7],1
same,normalized growth,[8],1.02
same,normalized growth,"S. cerevisiae deletion strains, locus YJL187C, strain SWE1, active compounds read low",1
same,normalized growth,[9],0.998
same,normalized growth,[10],1
same,normalized growth,[11],1
same,normalized growth,[12],1.01
same,normalized growth,[13],1.01
same,normalized growth,[14],0.988
same,normalized growth,[15],1.01
same,normalized growth,[16],1.03
same,normalized growth,[17],1
same,normalized growth,[18],1
same,normalized growth,"S. cerevisiae deletion strains, locus YMR307W, strain GAS1, active compounds read low",0.969
same,normalized growth,"S. cerevisiae deletion strains, locus YNL128W, strain TEP1, active compounds read low",1.02
same,normalized growth,[19],1
same,normalized growth,[20],1.02
same,normalized growth,[21],1
same,normalized growth,[22],1.01
same,normalized growth,[23],1.02
same,normalized growth,[1],0.964
same,normalized growth,[24],1.01
same,normalized growth,[25],1.07
Cc1cc(N=Cc2cc(Cl)cc(Cl)c2O)no1,normalized growth,"S. cerevisiae deletion strains, locus YAR019C, strain CDC15, active compounds read low",0.945
same,normalized growth,"S. cerevisiae deletion strains, locus YBL105C, strain PKC1, active compounds read low",0.964
same,normalized growth,"S. cerevisiae deletion strains, locus YBR135W, strain CKS1, active compounds read low",0.971
same,normalized growth,"S. cerevisiae deletion strains, locus YBR136W, strain MEC1, active compounds read low",0.953
same,normalized growth,"S. cerevisiae deletion strains, locus YBR160W, strain CDC28, active compounds read low",0.964
same,normalized growth,"S. cerevisiae deletion strains, locus YDL017W, strain CDC7, active compounds read low",0.968
same,normalized growth,"S. cerevisiae deletion strains, locus YDL028C, strain MPS1, active compounds read low",0.95
same,normalized growth,[3],0.965
same,normalized growth,"S. cerevisiae deletion strains, locus YDL108W, strain KIN28, active compounds read low",0.957
same,normalized growth,"S. cerevisiae deletion strains, locus YDL132W, strain cdc53, active compounds read low",0.975
same,normalized growth,"S. cerevisiae deletion strains, locus YDL214C, strain PRR2, active compounds read low",0.561 (active)
same,normalized growth,"S. cerevisiae deletion strains, locus YDR052C, strain DBF4, active compounds read low",0.972
same,normalized growth,"S. cerevisiae deletion strains, locus YDR054C, strain cdc34, active compounds read low",0.965
same,normalized growth,"S. cerevisiae deletion strains, locus YDR226W, strain ADK1, active compounds read low",0.974
same,normalized growth,"S. cerevisiae deletion strains, locus YDR477W, strain SNF1, active compounds read low",0.526 (active)
same,normalized growth,"S. cerevisiae deletion strains, locus YER123W, strain YCK3, active compounds read low",0.307 (active)
same,normalized growth,"S. cerevisiae deletion strains, locus YER133W, strain GLC7, active compounds read low",0.576 (active)
same,normalized growth,"S. cerevisiae deletion strains, locus YFL009W, strain cdc4, active compounds read low",0.97
same,normalized growth,"S. cerevisiae deletion strains, locus YFL029C, strain CAK1, active compounds read low",0.958
same,normalized growth,"S. cerevisiae deletion strains, locus YFR003C, strain YPI1, active compounds read low",0.95
same,normalized growth,"S. cerevisiae deletion strains, locus YFR019W, strain FAB1, active compounds read low",0.517 (active)
same,normalized growth,"S. cerevisiae deletion strains, locus YFR028C, strain CDC14, active compounds read low",0.971
same,normalized growth,"S. cerevisiae deletion strains, locus YGR040W, strain KSS1, active compounds read low",0.574 (active)
same,normalized growth,"S. cerevisiae deletion strains, locus YGR052W, strain FMP48, active compounds read low",0.504 (active)
same,normalized growth,"S. cerevisiae deletion strains, locus YGR092W, strain DBF2, active compounds read low",0.187 (active)
same,normalized growth,[7],0.26 (active)
same,normalized growth,"S. cerevisiae deletion strains, locus YHR079C, strain IRE1, active compounds read low",0.249 (active)
same,normalized growth,"S. cerevisiae deletion strains, locus YHR082C, strain KSP1, active compounds read low",0.493 (active)
same,normalized growth,"S. cerevisiae deletion strains, locus YHR205W, strain SCH9, active compounds read low",0.407 (active)
same,normalized growth,"S. cerevisiae deletion strains, locus YIL147C, strain SLN1, active compounds read low",0.946
same,normalized growth,"S. cerevisiae deletion strains, locus YJL095W, strain BCK1, active compounds read low",0.259 (active)
same,normalized growth,"S. cerevisiae deletion strains, locus YJL128C, strain PBS2, active compounds read low",0.952
same,normalized growth,"S. cerevisiae deletion strains, locus YJL157C, strain FAR1, active compounds read low",0.478 (active)
same,normalized growth,"S. cerevisiae deletion strains, locus YJR016C, strain ILV3, active compounds read low",0.973
same,normalized growth,"S. cerevisiae deletion strains, locus YJR066W, strain TOR1 (second series), active compounds read low",0.565 (active)
same,normalized growth,"S. cerevisiae deletion strains, locus YJR066W, strain TOR1, active compounds read low",0.387 (active)
same,normalized growth,"S. cerevisiae deletion strains, locus YKL048C, strain ELM1, active compounds read low",0.651 (active)
same,normalized growth,"S. cerevisiae deletion strains, locus YKL067W, strain YNK1, active compounds read low",0.521 (active)
same,normalized growth,"S. cerevisiae deletion strains, locus YKL101W, strain HSL1, active compounds read low",0.5 (active)
same,normalized growth,"S. cerevisiae deletion strains, locus YKL193C, strain SDS22, active compounds read low",0.971
same,normalized growth,"S. cerevisiae deletion strains, locus YKL203C, strain TOR2, active compounds read low",0.613 (active)
same,normalized growth,"S. cerevisiae deletion strains, locus YLR113W, strain HOG1, active compounds read low",0.337 (active)
same,normalized growth,"S. cerevisiae deletion strains, locus YLR133W, strain CKI1, active compounds read low",0.486 (active)
same,normalized growth,"S. cerevisiae deletion strains, locus YLR403W, strain SFP1, active compounds read low",0.375 (active)
same,normalized growth,"S. cerevisiae deletion strains, locus YML070W, strain DAK1, active compounds read low",0.372 (active)
same,normalized growth,"S. cerevisiae deletion strains, locus YMR001C, strain CDC5, active compounds read low",0.963
same,normalized growth,"S. cerevisiae deletion strains, locus YMR205C, strain PFK2 (second series), active compounds read low",0.514 (active)
same,normalized growth,"S. cerevisiae deletion strains, locus YMR277W, strain FCP1, active compounds read low",0.968
same,normalized growth,"S. cerevisiae deletion strains, locus YNL006W, strain LST8, active compounds read low",0.969
same,normalized growth,"S. cerevisiae deletion strains, locus YNL020C, strain ARK1, active compounds read low",0.462 (active)
same,normalized growth,"S. cerevisiae deletion strains, locus YNL161W, strain CBK1, active compounds read low",0.967
same,normalized growth,"S. cerevisiae deletion strains, locus YNL183C, strain NPR1, active compounds read low",0.429 (active)
same,normalized growth,"S. cerevisiae deletion strains, locus YNL207W, strain RIO2, active compounds read low",0.977
same,normalized growth,"S. cerevisiae deletion strains, locus YNL222W, strain SSU72, active compounds read low",0.96
same,normalized growth,"S. cerevisiae deletion strains, locus YNL307C, strain MCK1 (second series), active compounds read low",0.37 (active)
same,normalized growth,"S. cerevisiae deletion strains, locus YOL078W, strain AVO1, active compounds read low",0.967
same,normalized growth,"S. cerevisiae deletion strains, locus YOL136C, strain PFK27, active compounds read low",0.349 (active)
same,normalized growth,"S. cerevisiae deletion strains, locus YOR061W, strain CKA2, active compounds read low",0.32 (active)
same,normalized growth,"S. cerevisiae deletion strains, locus YOR119C, strain RIO1, active compounds read low",0.571 (active)
same,normalized growth,"S. cerevisiae deletion strains, locus YOR231W, strain MKK1, active compounds read low",0.272 (active)
same,normalized growth,"S. cerevisiae deletion strains, locus YOR329C, strain SCD5, active compounds read low",0.952
same,normalized growth,"S. cerevisiae deletion strains, locus YPL031C, strain PHO85, active compounds read low",0.483 (active)
same,normalized growth,"S. cerevisiae deletion strains, locus YPL153C, strain RAD53, active compounds read low",0.405 (active)
same,normalized growth,"S. cerevisiae deletion strains, locus YPL204W, strain HRR25, active compounds read low",0.467 (active)
same,normalized growth,"S. cerevisiae deletion strains, locus YPL209C, strain IPL1, active compounds read low",0.969
same,normalized growth,"S. cerevisiae deletion strains, locus YPL256C, strain CLN2, active compounds read low",0.343 (active)
same,normalized growth,"S. cerevisiae deletion strains, locus YPR025C, strain CCL1, active compounds read low",0.969
same,normalized growth,"S. cerevisiae deletion strains, locus YPR106W, strain ISR1, active compounds read low",0.976
same,normalized growth,"S. cerevisiae deletion strains, locus YPR111W, strain DBF20, active compounds read low",0.972
same,normalized growth,"S. cerevisiae deletion strains, strain NNK1, active compounds read low",0.965
same,normalized growth,"S. cerevisiae deletion strains, strain TSCII, active compounds read low",0.96
